# Unmarked numbers belong to inactive results.
# Columns and labels:
# Assay in all cases: log2 ratio of Biotin-Ahx-Ub-VS probe labelling (fragment/DMSO); higher = less target engagement (more negative = stronger competition), active = hit call of the paper (q ≤ 0.05, log2 ratio ≤ -1)
# Details in all cases: compound concentration: 200 uM; treatment time: 3 h
# OTUD6B = molecular target: T1, OTUD6B (UniProt Q8N6M0)
# T1 sequence (whole entry): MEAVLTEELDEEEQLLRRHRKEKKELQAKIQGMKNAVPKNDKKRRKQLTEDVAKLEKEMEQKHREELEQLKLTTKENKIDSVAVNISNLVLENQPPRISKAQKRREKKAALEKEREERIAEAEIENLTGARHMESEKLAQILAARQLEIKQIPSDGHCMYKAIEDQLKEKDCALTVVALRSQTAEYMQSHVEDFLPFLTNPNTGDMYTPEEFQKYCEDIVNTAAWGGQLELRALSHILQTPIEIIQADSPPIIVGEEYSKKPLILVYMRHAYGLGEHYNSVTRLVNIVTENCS
# Outline: (§1)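 Average log2 ratios of fragment over vehicle were obtained by unpaired t-test from global-median-normalised Spectronaut label-free quantities. Proteins with ≥2 unique peptides were included. HEK293T lysate (495 µg per sample) was treated in triplicate with fragment at 200 µM or vehicle for 3 h, then with Biotin-Ahx-Ub-VS at 0.5 µM final for 1 h, and labelled DUBs were NeutrAvidin-enriched and run by diaPASEF LC-MS/MS.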
# OTUD7B = molecular target: T2, OTUD7B (UniProt Q6GQQ9)
# T2 sequence (whole entry): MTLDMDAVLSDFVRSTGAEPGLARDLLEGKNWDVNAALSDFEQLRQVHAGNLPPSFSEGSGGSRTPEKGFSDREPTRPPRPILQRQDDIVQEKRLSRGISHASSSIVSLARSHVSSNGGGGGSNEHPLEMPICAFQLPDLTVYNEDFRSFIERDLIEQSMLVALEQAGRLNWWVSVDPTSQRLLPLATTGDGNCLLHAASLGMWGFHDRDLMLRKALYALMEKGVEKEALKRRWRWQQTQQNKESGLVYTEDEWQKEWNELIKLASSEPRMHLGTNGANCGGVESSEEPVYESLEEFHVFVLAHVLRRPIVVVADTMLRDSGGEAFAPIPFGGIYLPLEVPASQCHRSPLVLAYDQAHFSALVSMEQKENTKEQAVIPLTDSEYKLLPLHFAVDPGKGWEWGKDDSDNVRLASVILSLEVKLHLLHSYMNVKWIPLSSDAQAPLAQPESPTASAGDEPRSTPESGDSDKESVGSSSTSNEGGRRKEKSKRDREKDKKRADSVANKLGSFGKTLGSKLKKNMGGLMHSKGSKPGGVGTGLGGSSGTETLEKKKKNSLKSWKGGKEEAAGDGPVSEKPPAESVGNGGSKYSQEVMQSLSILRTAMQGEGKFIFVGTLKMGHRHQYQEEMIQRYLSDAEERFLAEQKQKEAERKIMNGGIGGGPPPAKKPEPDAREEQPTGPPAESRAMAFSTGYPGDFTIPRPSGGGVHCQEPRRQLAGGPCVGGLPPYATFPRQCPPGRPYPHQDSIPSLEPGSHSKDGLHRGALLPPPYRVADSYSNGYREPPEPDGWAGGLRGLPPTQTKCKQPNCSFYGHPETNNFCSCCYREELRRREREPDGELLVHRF
# Outline: as §1
# PRPF8 = PRPF8 (UniProt Q6P2Q9)
# Outline: as §1
# PSMD7 = molecular target: T3, PSMD7 (UniProt P51665)
# T3 sequence (whole entry): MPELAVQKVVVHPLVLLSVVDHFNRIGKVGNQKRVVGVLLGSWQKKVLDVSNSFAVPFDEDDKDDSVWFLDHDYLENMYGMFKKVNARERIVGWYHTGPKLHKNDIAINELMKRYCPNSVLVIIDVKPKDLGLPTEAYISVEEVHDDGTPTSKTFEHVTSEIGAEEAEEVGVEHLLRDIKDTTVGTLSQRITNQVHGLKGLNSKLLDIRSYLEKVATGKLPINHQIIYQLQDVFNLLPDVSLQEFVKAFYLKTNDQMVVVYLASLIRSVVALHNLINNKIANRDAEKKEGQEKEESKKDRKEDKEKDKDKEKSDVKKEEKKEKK
# Outline: as §1
# UCHL1 = UCHL1 (UniProt P09936)
# Outline: as §1
# UCHL3 = molecular target: T4, UCHL3 (UniProt P15374)
# T4 sequence (whole entry): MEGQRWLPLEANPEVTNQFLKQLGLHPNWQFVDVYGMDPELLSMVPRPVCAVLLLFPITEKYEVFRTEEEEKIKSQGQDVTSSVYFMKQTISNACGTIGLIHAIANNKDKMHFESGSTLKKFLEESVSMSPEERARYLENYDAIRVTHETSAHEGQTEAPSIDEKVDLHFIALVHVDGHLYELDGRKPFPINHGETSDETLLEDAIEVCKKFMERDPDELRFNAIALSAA
# Outline: as §1
# UCHL5 = molecular target: T5, UCHL5 (UniProt Q9Y5K5)
# T5 sequence (whole entry): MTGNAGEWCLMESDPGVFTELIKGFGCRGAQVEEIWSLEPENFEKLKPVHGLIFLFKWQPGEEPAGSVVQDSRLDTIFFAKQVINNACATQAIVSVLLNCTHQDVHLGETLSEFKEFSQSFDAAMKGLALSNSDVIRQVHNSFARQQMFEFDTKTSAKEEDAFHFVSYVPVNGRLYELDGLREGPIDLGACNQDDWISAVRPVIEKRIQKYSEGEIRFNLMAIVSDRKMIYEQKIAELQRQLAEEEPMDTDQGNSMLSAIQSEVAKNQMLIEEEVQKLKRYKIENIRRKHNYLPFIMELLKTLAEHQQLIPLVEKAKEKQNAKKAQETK
# Outline: as §1
# USP10 = USP10 (UniProt Q14694)
# Outline: as §1
# USP15 = molecular target: T6, USP15 (UniProt Q9Y4E8)
# T6 sequence (whole entry): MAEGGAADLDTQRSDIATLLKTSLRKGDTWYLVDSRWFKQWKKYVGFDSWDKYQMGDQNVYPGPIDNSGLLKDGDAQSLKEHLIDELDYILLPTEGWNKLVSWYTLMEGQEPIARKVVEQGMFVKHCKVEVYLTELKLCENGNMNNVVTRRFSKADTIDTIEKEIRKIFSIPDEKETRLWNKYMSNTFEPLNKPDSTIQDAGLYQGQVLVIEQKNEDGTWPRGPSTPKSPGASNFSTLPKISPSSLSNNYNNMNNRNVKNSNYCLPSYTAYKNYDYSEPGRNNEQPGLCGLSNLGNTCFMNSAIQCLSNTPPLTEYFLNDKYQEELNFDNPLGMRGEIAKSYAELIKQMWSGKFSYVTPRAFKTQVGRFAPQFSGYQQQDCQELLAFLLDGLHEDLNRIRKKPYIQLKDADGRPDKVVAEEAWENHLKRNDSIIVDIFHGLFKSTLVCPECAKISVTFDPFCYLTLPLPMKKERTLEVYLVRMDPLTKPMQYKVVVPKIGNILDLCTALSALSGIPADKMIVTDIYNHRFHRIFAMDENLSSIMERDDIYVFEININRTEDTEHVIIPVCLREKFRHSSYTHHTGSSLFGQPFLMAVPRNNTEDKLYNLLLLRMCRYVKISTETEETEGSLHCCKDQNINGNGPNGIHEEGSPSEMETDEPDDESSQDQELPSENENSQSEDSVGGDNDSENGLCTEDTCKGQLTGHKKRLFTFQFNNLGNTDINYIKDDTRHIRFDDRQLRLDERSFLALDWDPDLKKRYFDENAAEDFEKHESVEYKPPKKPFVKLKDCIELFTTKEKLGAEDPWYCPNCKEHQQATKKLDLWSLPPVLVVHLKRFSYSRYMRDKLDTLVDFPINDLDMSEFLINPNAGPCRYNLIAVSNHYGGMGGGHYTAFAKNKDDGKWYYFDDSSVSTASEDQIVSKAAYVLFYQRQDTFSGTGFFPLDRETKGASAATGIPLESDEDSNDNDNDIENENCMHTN
# Outline: as §1
# USP16 = USP16 (UniProt Q9Y5T5)
# Outline: as §1
# Chain of UCHL1 (P09936 whole entry, looked up): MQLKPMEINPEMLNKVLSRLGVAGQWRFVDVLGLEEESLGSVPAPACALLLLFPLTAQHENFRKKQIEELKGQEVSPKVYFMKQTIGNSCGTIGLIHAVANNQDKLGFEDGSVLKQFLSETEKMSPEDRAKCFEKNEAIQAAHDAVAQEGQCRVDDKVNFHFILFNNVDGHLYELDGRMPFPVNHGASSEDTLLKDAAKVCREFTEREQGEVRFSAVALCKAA
# Chain of USP10 (Q14694 whole entry): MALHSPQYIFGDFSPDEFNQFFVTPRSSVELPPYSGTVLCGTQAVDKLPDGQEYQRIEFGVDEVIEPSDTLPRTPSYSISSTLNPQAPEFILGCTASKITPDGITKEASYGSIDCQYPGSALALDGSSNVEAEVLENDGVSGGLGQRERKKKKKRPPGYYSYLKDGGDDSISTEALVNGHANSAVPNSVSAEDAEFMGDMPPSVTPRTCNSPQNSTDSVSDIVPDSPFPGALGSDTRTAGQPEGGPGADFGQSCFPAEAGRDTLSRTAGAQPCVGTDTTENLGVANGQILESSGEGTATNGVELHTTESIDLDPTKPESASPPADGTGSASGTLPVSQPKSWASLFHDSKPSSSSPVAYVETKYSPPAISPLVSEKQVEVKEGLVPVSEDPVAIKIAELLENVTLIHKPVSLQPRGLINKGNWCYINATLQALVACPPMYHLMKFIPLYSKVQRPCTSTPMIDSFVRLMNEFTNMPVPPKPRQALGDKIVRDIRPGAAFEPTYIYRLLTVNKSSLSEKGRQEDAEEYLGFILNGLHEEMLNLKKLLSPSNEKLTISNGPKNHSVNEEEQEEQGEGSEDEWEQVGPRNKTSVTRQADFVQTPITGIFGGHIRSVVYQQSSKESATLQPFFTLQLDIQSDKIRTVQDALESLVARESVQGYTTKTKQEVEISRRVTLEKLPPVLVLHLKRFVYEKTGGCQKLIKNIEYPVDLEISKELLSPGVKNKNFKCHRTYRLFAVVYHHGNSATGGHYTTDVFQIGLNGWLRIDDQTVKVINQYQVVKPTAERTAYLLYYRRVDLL
# Chain of USP16 (Q9Y5T5 whole entry, looked up): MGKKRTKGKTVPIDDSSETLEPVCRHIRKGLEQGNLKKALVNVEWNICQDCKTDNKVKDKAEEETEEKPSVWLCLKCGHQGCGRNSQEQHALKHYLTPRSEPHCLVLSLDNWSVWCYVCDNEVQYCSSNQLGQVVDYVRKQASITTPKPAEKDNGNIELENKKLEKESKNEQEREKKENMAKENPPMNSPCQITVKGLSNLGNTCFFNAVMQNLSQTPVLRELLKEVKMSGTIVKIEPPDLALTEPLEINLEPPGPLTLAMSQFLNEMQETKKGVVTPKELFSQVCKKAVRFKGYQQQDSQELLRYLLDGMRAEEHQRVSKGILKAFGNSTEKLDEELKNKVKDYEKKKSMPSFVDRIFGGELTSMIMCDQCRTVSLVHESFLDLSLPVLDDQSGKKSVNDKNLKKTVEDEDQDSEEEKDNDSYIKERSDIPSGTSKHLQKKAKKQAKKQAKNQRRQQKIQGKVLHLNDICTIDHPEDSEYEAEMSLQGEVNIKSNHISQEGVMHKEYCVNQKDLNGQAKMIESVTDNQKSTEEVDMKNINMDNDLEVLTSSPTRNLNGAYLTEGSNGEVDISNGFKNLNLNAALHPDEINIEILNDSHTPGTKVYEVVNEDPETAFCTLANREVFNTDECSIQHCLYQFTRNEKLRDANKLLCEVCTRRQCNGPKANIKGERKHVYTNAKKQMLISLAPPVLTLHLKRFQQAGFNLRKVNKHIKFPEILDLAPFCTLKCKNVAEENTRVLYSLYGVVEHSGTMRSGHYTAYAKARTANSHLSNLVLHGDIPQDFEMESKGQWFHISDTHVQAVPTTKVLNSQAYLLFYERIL
compound,measurement,setting,value
NS(=O)(=O)c1ccc(Cl)c(NC(=O)CCl)c1,log2 ratio of Biotin-Ahx-Ub-VS probe labelling,OTUD6B,-0.573
same,log2 ratio of Biotin-Ahx-Ub-VS probe labelling,OTUD7B,-1.63 (active)
same,log2 ratio of Biotin-Ahx-Ub-VS probe labelling,PRPF8,-0.153
same,log2 ratio of Biotin-Ahx-Ub-VS probe labelling,PSMD7,-0.125
same,log2 ratio of Biotin-Ahx-Ub-VS probe labelling,UCHL1,-1.51 (active)
same,log2 ratio of Biotin-Ahx-Ub-VS probe labelling,UCHL3,0.209
same,log2 ratio of Biotin-Ahx-Ub-VS probe labelling,UCHL5,-0.489
same,log2 ratio of Biotin-Ahx-Ub-VS probe labelling,USP10,-0.299
same,log2 ratio of Biotin-Ahx-Ub-VS probe labelling,USP15,-0.166
same,log2 ratio of Biotin-Ahx-Ub-VS probe labelling,USP16,0.0198

# From the supplement of paper PMC11732987, “Enantioselective OTUD7B fragment discovery through chemoproteomics screening and high-throughput optimisation” (Communications Chemistry, 2025)
